Assay results as given in PubChem BioAssay (NCATS).
Results filed as inconclusive are left out. Active and inactive are the calls of the source. Unless noted, the call rests on the fitted dose curve; in most records, active means well fitted curve in the direction sought with a large enough effect; inconclusive means small, poorly fitted or top-dose-only effect, or another doubt; inactive means no such curve, though single readings can be large; an effect the other way counts as inactive or inconclusive. Where a SMILES comes first, the peptide text is derived from it.

Key:
[1] = biological target: Pyruvate kinase PKM (Homo sapiens) (UniProt P14618); assay: qHTS Assay for Activators of Human Muscle Pyruvate Kinase (AID 954; active means well fitted curve in the direction sought with a large enough effect, not every such curve was filed as active;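 further: 0% = uninhibited enzyme and -100% = no enzyme or full thiadiazolimine inhibition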)
In short: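 Purified human PKM2 (0.1 nM) with 0.5 mM PEP (Km) and 0.1 mM ADP in 50 mM imidazole pH 7.2, KCl, MgCl2, 1 h at room temperature; ATP formed read by coupled luciferase luminescence. Normalized to no-enzyme/110 uM thiadiazolimine inhibition; 0.3 nM enzyme column for activation.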

[2] = biological target: Muscarinic acetylcholine receptor M1 (Rattus norvegicus) (UniProt P08482); assay: qHTS Assay for Antagonists of Acetylcholine Muscarinic M1 Receptor: Kinetic Measurement of Intracellular Calcium Response (AID 943); further: nearly all actives have a fitted effect of over 75% in size
In short: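 CHO cells expressing rat M1 receptor, Fluo-4 loaded, preincubated 10 min with compound, then stimulated with EC80 carbachol (100 nM final). Kinetic calcium fluorescence over 4 min; response taken as peak over basal signal.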

[3] = qHTS Assay for Identification of Small Molecule Agonists for Hypoxia Response Element Signaling Pathway (AID 914; active means well fitted activation curve with a large enough effect in the signal ratio, with a control signal flat, not every such curve was filed as active; the % refers to the signal ratio; further: % of control where 0% means no effect); conditions: ME-180 (cervical carcinoma) HRE-bla reporter, beta-lactamase ratio, CoCl2, 17 h; activation: hits give high values
In short: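 Cells were plated overnight, pin-dosed with compound in a titration series, co-stimulated with EC50 CoCl2 and incubated 17 hours at 37 degrees Celsius. CCF4 substrate was then loaded, and AC50 values came from the 460nm/530nm ratio.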

[4] = biological target: DNA dC->dU-editing enzyme APOBEC-3G (Homo sapiens) (UniProt Q9HC16); assay: qHTS for inhibitors of Vif-A3G interactions: Validation (AID 588379); further: 0% is about no effect
In short: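 HeLa cells stably expressing Vif and A3G-eYFP, 700 cells/well, incubated overnight at 37 deg C, then exposed to compound overnight at 37 deg C. Inhibition of Vif-mediated degradation read as increased yellow fluorescence (Ex 488/Em 500-530) by laser-scanning cytometry.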

[5] = Inducers of the Endoplasmic Reticulum Stress Response (ERSR) in human glioma: Validation (AID 504836); further: 0% is about no effect
In short: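 Stably transfected U87-MG glioma cells carrying a GRP78-based luciferase sensor; 16 h compound incubation. Luminescence end-point read 10 min after Bright-Glo addition at room temperature.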

[6] = S16 Schwann cell PMP22 intronic element firefly luciferase assay (AID 624032);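 further: plate controls were DMSO for no effect and PTC124 positive control mean for full effect; nearly all actives have a fitted effect of over 30% in size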
In short: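 Rat S16 Schwann cells stably carrying firefly luciferase driven by a PMP22 intronic element, in 10% FBS, treated 24 h at 37 C. ONE-Glo luminescence normalized to PTC124 control and DMSO (0%); curves classed by r2, magnitude and activity.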

[7] = biological target: ATP-dependent 6-phosphofructokinase (Trypanosoma brucei brucei) (UniProt O15648); assay: qHTS Assay to Find Inhibitors of T. brucei phosphofructokinase: hit validation (AID 492961);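 further: luminescence reports ADP formed as PFK phosphorylates fructose-6-phosphate with ATP; on the % scale 0 is the no-effect control and ±100 the full control effect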
In short: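 Compounds titrated; %activity normalized to 0x and 1x enzyme controls, curve-fitted. Readout: ADP-Glo luminescence after 45 min room-temperature reaction of 1.25 nM PFK, 0.1 mM ATP, 0.5 mM F6P, pH 8.0.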

3D7 = assay: qHTS profiling for inhibitors of Plasmodium falciparum proliferation (AID 504749);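 further: 0% = DMSO vehicle and full inhibition = artemisinin control; nearly all actives have a fitted effect of over 60% in size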; conditions: P. falciparum in erythrocytes, SYBR Green DNA, 72 h; series mostly up to 28.7 µM
In short: (§1)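 P. falciparum-infected erythrocytes (0.3% parasitemia, 2.5% hematocrit) incubated with compound 72 h at 37 C, 5% CO2. Parasite DNA detected by SYBR Green after lysis, overnight at room temperature; normalised to 0.29 uM artemisinin and DMSO.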

CP191 = assay: as above; conditions: P. falciparum in erythrocytes, SYBR Green DNA, 72 h; series mostly up to 28.7 µM
In short: as §1

CP192 = assay: as above; conditions: P. falciparum in erythrocytes, SYBR Green DNA, 72 h; series mostly up to 28.7 µM
In short: as §1

CP201 = assay: as above; conditions: P. falciparum in erythrocytes, SYBR Green DNA, 72 h; series mostly up to 28.7 µM
In short: as §1

CP237 = assay: as above; conditions: P. falciparum in erythrocytes, SYBR Green DNA, 72 h; series mostly up to 28.7 µM
In short: as §1

CP262 = assay: as above; conditions: P. falciparum in erythrocytes, SYBR Green DNA, 72 h; series mostly up to 28.7 µM
In short: as §1

CP268 = assay: as above; conditions: P. falciparum in erythrocytes, SYBR Green DNA, 72 h; series mostly up to 28.7 µM
In short: as §1

CP286 = assay: as above; conditions: P. falciparum in erythrocytes, SYBR Green DNA, 72 h; series mostly up to 28.7 µM
In short: as §1

DIV30 = assay: as above; conditions: P. falciparum in erythrocytes, SYBR Green DNA, 72 h; series mostly up to 28.7 µM
In short: as §1

Dd2 = assay: as above; conditions: P. falciparum in erythrocytes, SYBR Green DNA, 72 h; series mostly up to 28.7 µM
In short: as §1

ECU = assay: as above; conditions: P. falciparum in erythrocytes, SYBR Green DNA, 72 h; series mostly up to 28.7 µM
In short: as §1

GB4 = assay: as above; conditions: P. falciparum in erythrocytes, SYBR Green DNA, 72 h; series mostly up to 28.7 µM
In short: as §1

HB3 = assay: as above; conditions: P. falciparum in erythrocytes, SYBR Green DNA, 72 h; series mostly up to 28.7 µM
In short: as §1

Sequence of ATP-dependent 6-phosphofructokinase (Trypanosoma brucei brucei) (O15648 whole entry, looked up): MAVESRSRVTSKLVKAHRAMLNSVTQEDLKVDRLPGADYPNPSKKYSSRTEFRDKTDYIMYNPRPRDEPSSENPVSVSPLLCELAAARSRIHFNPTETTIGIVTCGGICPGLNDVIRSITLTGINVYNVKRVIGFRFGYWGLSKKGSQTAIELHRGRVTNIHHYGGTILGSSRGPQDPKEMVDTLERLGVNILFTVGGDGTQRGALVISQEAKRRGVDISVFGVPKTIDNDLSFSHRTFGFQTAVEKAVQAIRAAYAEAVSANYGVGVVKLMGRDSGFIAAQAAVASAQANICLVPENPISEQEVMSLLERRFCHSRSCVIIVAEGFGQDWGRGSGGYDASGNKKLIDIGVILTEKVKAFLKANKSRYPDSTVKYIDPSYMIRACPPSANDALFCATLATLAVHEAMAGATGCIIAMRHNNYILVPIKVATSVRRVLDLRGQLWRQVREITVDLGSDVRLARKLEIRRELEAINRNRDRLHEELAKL
Sequence of Muscarinic acetylcholine receptor M1 (Rattus norvegicus) (P08482 whole entry, looked up): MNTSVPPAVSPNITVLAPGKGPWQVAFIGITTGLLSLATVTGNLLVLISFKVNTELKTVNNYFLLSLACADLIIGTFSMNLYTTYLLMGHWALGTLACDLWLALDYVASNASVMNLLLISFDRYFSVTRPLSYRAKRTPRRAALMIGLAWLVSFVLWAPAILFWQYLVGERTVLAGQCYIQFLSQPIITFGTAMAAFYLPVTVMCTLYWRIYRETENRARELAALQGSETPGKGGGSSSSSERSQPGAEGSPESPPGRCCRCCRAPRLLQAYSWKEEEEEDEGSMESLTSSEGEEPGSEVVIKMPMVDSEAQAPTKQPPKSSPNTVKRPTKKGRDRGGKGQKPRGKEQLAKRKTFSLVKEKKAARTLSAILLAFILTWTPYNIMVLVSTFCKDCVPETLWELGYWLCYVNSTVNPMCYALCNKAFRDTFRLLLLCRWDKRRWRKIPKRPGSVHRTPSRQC
Sequence of DNA dC->dU-editing enzyme APOBEC-3G (Homo sapiens) (Q9HC16 whole entry, looked up): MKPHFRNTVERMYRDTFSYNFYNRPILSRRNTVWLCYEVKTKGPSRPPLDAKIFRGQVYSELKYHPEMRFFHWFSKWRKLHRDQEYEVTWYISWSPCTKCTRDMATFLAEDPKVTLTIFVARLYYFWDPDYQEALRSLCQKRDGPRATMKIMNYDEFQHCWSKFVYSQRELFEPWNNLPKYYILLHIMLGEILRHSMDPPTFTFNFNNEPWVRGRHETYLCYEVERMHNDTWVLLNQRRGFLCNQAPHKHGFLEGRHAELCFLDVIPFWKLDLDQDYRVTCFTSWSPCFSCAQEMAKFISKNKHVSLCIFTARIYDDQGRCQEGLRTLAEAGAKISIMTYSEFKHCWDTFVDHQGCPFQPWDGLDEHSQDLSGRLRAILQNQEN
Sequence of Pyruvate kinase PKM (Homo sapiens) (P14618 whole entry, looked up): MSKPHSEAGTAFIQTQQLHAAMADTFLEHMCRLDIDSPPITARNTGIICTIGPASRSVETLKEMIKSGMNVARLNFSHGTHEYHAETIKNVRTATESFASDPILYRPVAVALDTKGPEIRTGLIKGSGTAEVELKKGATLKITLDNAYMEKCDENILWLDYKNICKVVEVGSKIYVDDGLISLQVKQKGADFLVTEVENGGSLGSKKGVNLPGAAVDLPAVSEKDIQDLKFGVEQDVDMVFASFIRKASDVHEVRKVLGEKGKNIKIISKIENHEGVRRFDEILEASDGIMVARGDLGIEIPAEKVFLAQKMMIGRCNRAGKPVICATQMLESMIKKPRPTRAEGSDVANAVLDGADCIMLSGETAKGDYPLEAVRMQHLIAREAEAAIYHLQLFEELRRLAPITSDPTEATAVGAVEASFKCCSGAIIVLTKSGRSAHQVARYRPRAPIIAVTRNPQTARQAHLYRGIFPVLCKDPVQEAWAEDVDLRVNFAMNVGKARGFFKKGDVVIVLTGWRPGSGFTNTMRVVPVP

C[C@@H]1O[C@@H](O[C@H]2C[C@@H](O)[C@]3(CO)[C@@H]4[C@@H](O)C[C@]5(C)[C@H](C6=CC(=O)OC6)CC[C@@]5(O)[C@H]4CC[C@@]3(O)C2)[C@H](O)[C@H](O)[C@@H]1O
inactive: outcome [1]

Oc1cc2c(cc1O)[C@H]1c3ccccc3CN[C@@H]1CC2
inactive: Potency [2]

OC(Cc1ccccc1)(c1ccccc1)C1CN2CCC1CC2 (stereo not drawn)
inactive: activation [3] 10.8%

CC(C)C[C@H](NC(=O)[C@@H]1CCCN1C(=O)[C@@H](N)Cc1ccc(O)cc1)C(=O)NCC(N)=O (H-YPLG-NH2)
inactive: activation [3] -10.4%

Oc1cc2c(cc1O)[C@H]1c3ccccc3CN[C@H]1CC2
inactive: outcome [4]

COC[C@H]1OC(=O)c2coc3c2[C@@]1(C)C1=C(C3=O)[C@H]2CCC(=O)[C@@]2(C)C[C@H]1OC(C)=O
inactive: Potency [2] | outcome [1] | outcome [4]

CCCCOC(=O)NS(=O)(=O)c1sc(CC(C)C)cc1-c1ccc(Cn2c(CC)nc3c(C)cc(C)nc32)cc1
inactive: outcome [5]

CC1(C)C(=O)N(CCN2CCC(C(=O)c3ccc(F)cc3)CC2)c2ccccc21
inactive: outcome [5]

Nc1ncnc2c1c(-c1ccc(Oc3ccccc3)cc1)cn2C1CCCC1
inactive: outcome [5]

O=c1[nH]c(=O)n([C@H]2C[C@H](O)[C@@H](CO)O2)cc1/C=C/Br
inactive: Potency [6]

Nc1nc(O)c(-c2ccccc2)o1
inactive: outcome [7] | Potency [6] | Potency (3D7) | Potency (CP191) | Potency (CP192) | Potency (CP201) | Potency (CP237) | Potency (CP262) | Potency (CP268) | Potency (CP286) | Potency (DIV30) | Potency (Dd2) | Potency (ECU) | Potency (GB4) | Potency (HB3)

CC1OC(O[C@H]2C[C@@H](O)[C@]3(CO)[C@@H]4C(CC[C@]3(O)C2)[C@@]2(O)CC[C@H](C3=CC(=O)OC3)[C@@]2(C)C[C@H]4O)C(O)C(O)C1O (stereo partly drawn)
inactive: outcome [7] | Potency [6] | Potency (3D7) | Potency (CP191) | Potency (CP192) | Potency (CP201) | Potency (CP237) | Potency (CP262) | Potency (CP268) | Potency (CP286) | Potency (DIV30) | Potency (Dd2) | Potency (ECU) | Potency (GB4) | Potency (HB3)

CC(C)C[C@H](NC(=O)[C@@H](Cc1c[nH]c2ccccc12)NC(=O)[C@@H](Cc1ccc(O)cc1)NC(=O)[C@@H](CO)NC(=O)[C@@H](Cc1c[nH]c2ccccc12)NC(=O)C(Cc1cnc[nH]1)NC(=O)C1CCC(=O)N1)C(=O)N[C@@H](CCCN=C(N)N)C(=O)N1CCC[C@@H]1C(=O)NCC(N)=O (stereo partly drawn)
inactive: outcome [7]
